Here are results for 35 molecules from PubChem BioAssay AID2650 (Broad Institute, 2010).

Molecules are shown by their SMILES. Screen size: about 320,000 compounds; about 320 (0.1%) were called active. For the sample, actives were picked, then their nearest neighbours and some compounds at random. A number with no mark means an inactive call.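 The calls were made as follows: active = more than half of replicates show inhibition above 20%; inconclusive = some but at most half of replicates above 20% inhibition; inactive = no replicate shows inhibition above 20%.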

For the experiment, the target named is Glycogen synthase kinase-3 alpha (Homo sapiens) (UniProt P49840). The experiment in a line: blockers of GSK3A enzyme activity – biochemical, luminescence, cell-free homogeneous, HTS, primary screen (AID 2650).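 Also: GST-tagged GSK-3 alpha with peptide substrate and 25 µM ATP; 0% = DMSO neutral wells and 100% = GW8510 positive control wells.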 Conditions: GSK-3 alpha kinase, ADP-Glo luminescence, 60 min; at 10 µM; active compounds read high.
Sequence of Glycogen synthase kinase-3 alpha (Homo sapiens) (P49840 whole entry, looked up): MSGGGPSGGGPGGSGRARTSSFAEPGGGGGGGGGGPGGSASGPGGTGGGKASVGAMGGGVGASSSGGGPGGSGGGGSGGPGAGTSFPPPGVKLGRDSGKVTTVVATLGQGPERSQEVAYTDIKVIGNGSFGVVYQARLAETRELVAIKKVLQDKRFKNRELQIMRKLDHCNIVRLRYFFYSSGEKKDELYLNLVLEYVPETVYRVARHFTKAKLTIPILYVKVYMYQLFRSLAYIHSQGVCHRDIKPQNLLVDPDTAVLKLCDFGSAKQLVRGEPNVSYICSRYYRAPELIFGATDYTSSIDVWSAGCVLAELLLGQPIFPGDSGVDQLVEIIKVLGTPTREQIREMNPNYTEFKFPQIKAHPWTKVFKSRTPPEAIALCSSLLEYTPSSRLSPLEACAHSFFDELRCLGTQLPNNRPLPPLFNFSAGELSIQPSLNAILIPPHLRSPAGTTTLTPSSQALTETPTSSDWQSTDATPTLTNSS
As for `COC(=O)c1sc(N)c(C(=O)OC)c1COC(=O)CNS(=O)(=O)c1ccc(C)cc1`, the inhibition was -5.73%. Under `CCN(CC)N=Nc1cccc(NC(C)=O)c1` stands 2.05%; under `CSCc1cc(N(C)C)nc(SCc2ccc(Cl)cc2Cl)n1`, -5.57%. Turning to `Cc1cccc(C)c1NC(=O)CS(=O)CC(=O)N1CCN(c2ccccc2)CC1` (stereo not given), the inhibition is -1.33%. For the molecule `FC(F)(F)COc1nc(N2CCCCC2)nc(N2CCNCC2)n1`, the inhibition was -3.54%. Under `Cc1noc(/C=C/c2ccco2)c1S(=O)(=O)N1CCC(C(=O)N2CCc3ccccc32)CC1` stands -1.67%; under `COc1ccc(-n2c(=S)[nH]c3sc4c(c3c2=O)CCc2ccccc2-4)cc1`, -1.96%. For the molecule `O=C(Nc1ccccc1-c1nnn(CC(=O)N2CCCc3ccccc32)n1)c1cccc(Cl)c1`, the inhibition is -2.04%. As for `CCOc1ccc(-c2noc(CCC(=O)NC3CCCC3)n2)cc1OC`, the inhibition was -2.18%.

Take `O=C1/C(=C/c2ccc3c(c2)OCO3)Oc2cc(OCC(=O)N3CC(O)C[C@H]3C(=O)O)ccc21` (stereo not given in full): the inhibition is 58.3% (active). Under `COC(=O)c1ccc(C23CC4(C2)[C@H](CN(Cc2cccnc2)[C@@H]4c2ccccc2)C3c2ccc(Cl)nc2)cc1` (stereo not given in full) stands -1.59%; under `CC(=NNC(=O)c1ccc2nc[nH]c2c1)c1ccc(Br)cc1`, 0.652%. Turning to `CCOC(=O)/C=C/c1ccc(C(F)(F)F)cc1S(=O)(=O)NC(C)(C)C`, the inhibition is 0.204%. Regarding `O=c1c2c3c(sc2n(CCN2CCCC2)c(=O)n1Cc1ccccc1)CCCCC3`, the inhibition was 0.297%. Under `CC1=C(C(=O)NC2CC(C)(C)Cc3c2cnn3-c2ccc(C)cc2)OCCO1` (stereo not given) stands -2.77%; under `COC(=O)C1=C[C@@H](C(=O)OC)[C@@H]2C3=C(C(=O)[C@]2(C)NC(=O)c2ccccc2)[C@H](C)n2c(=O)n(C)c(=O)n2[C@@H]3C1`, -1.38%; under `CC[C@H](C)C(=O)N[C@H]1CCCN1C(=O)/C=C/c1ccccc1`, -0.364%. Under `O=C(COC(=O)Cc1ccc(Br)cc1)Nc1ccc(N2CCOCC2)cc1` stands -2.2%; under `CS(=O)(=O)N(CC(=O)NC1CCCC1)Cc1ccc(F)cc1`, 10.3%. As to `O=C(c1ccncc1)N1CCN(S(=O)(=O)c2cc(C(F)(F)F)cc(C(F)(F)F)c2)CC1`, the inhibition is -4.58%. For `CC(C)(C)c1nc(NCC2CCCO2)c2nnn(Cc3ccccc3)c2n1` (stereo not given), the inhibition is -0.49%. Under `CCc1ccc(C(=O)COC(=O)c2ccco2)cc1` stands -0.284%; under `CC1CCc2c(nc3ncnn3c2Nc2ccc(OC(F)(F)F)cc2)C1` (stereo not given), 3.32%; under `O=C(Nc1cccc(Cl)c1N1CCOCC1)c1cccnc1`, 1.42%. Regarding `Nc1nc(SCC(=O)Nc2cc(C(F)(F)F)ccc2Cl)[nH]c(=O)c1NC(=O)c1ccco1`, the inhibition is 0.858%. Under `Cc1cc(C)cc(N(CCC#N)C(=O)CN2C(=O)NC3(CCCC3)C2=O)c1` stands -1.84%.

For `O=C(CN1C(=O)NC2(CCCCCC2)C1=O)NCc1ccc(F)cc1`, the inhibition is -1.44%. For the molecule `COc1ccc(N=Nc2c(-c3ccc(OC)cc3)[nH]oc2=O)cc1`, the inhibition is -3.99%.

Regarding `OC(COCC1COc2ccccc2O1)CN1CCN(c2ccc(F)cc2)CC1` (stereo not given), the inhibition was -3.09%.

As for `O=C(Nc1ccc(S(=O)(=O)N2CCCCC2)cc1)C1CC(=O)N(c2ccc(F)cc2)C1` (stereo not given), the inhibition was 0.943%. Under `COc1ccc(NC(=O)c2cc([N+](=O)[O-])ccc2NC(=O)CNC2CCCCC2C)c(OC)c1` (stereo not given) stands -2.82%; under `OCCCNc1nccc(-c2cc(Nc3cccc(Cl)c3)ncn2)n1`, 89.3% (active); under `COc1cccc(CNC(=O)C2CCCN(c3ncnc4c3nc3n4CCCCC3)C2)c1` (stereo not given), 0.554%. Under `Cc1ccc(N2C(=O)CC(N3CCSCC3)C2=O)c(C)c1` (stereo not given) stands -1.07%; under `CCN(CC)CCCNC(=O)CCn1nc(-c2ccc(Cl)cc2)ccc1=O`, -1.8%.
